From PubChem BioAssay come the findings set out here.

Assay [1] has as its system Aerobactin synthetase IucA (Klebsiella pneumoniae). Description: inhibition of K. pneumoniae IucA enzyme – biochemical, Tocris library, absorbance (AID 1345561).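 Also: 100% = enzyme without compound and 0% = no enzyme.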 To be noted: purified IucA enzyme assay, absorbance (OD) read-out; stronger effect = lower value;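 tested at 8 µM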.
Assay [2] can be described thus: viability loss with induced miR-34 in A549 – imaging, A549 dox-inducible miR-34, nuclei and caspase counts, primary screen (AID 1347080;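 active = compounds whose cell count with miR-34 switched on is under 0.7 times the count with it off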). To be noted: A549 miR-34 inducible, Hoechst nuclei count, 48 h.
Assay [3] is described as follows: galactose survival enhancers in mitochondrial complex I cybrids – cell-based, galactose medium, ATP luminescence, primary screen (AID 1645843;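 active = z-score of at least 1.8 in each of two replicates, scored against plate mean and spread of sample wells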;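 also: positive z means more ATP and so rescue of galactose-driven cybrid death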). The conditions noted are these: complex I mutant cybrid cells, 72 h, stronger effect = higher value.
A short description of assay [4]: viability loss in pontine glioma line – cell-based, JHH-DIPG-1, MIPE4.0, CellTiter-Glo, qHTS, dose response (AID 1347062; cut-off not given, nearly all actives have AC50 up to about 27 µM). The conditions noted are these: JHH-DIPG-1 viability, CellTiter-Glo ATP luminescence. A general note: ATP-based viability assays read luminescence as a measure of living cells.
Assay [5] in a line: viability loss in pontine glioma line – cell-based, SU-DIPG-IV, MIPE4.0, CellTiter-Glo, qHTS, dose response (AID 1347063; cut-off not given, nearly all actives have AC50 up to about 30 µM;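 also: compound exposure lasted 48 hours before the viability readout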). The conditions noted are these: CellTiter-Glo ATP luminescence.
Assay [6] in a line: growth inhibition of DIPG cells – cell-based, MIPE4.0 library, CellTiter-Glo luminescence, qHTS (AID 1347066; cut-off not given, nearly all actives have AC50 up to about 30 µM;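 also: cells exposed to compound for 48 hours before readout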). To be noted: SU-DIPG-VI viability, CellTiter-Glo ATP luminescence.
In assay [7] the target is ATP-dependent translocase ABCB1 (Homo sapiens) (UniProt P08183). In words: P-glycoprotein substrate transport blockade – cell-based (AID 377; in the data active = fluorescence slope change above about 50%). To be noted: MDR1-expressing cells, fluorescent substrate accumulation slope; stronger effect = higher value; concentration not given here.
Chain of ATP-dependent translocase ABCB1 (Homo sapiens) (P08183 whole entry, looked up): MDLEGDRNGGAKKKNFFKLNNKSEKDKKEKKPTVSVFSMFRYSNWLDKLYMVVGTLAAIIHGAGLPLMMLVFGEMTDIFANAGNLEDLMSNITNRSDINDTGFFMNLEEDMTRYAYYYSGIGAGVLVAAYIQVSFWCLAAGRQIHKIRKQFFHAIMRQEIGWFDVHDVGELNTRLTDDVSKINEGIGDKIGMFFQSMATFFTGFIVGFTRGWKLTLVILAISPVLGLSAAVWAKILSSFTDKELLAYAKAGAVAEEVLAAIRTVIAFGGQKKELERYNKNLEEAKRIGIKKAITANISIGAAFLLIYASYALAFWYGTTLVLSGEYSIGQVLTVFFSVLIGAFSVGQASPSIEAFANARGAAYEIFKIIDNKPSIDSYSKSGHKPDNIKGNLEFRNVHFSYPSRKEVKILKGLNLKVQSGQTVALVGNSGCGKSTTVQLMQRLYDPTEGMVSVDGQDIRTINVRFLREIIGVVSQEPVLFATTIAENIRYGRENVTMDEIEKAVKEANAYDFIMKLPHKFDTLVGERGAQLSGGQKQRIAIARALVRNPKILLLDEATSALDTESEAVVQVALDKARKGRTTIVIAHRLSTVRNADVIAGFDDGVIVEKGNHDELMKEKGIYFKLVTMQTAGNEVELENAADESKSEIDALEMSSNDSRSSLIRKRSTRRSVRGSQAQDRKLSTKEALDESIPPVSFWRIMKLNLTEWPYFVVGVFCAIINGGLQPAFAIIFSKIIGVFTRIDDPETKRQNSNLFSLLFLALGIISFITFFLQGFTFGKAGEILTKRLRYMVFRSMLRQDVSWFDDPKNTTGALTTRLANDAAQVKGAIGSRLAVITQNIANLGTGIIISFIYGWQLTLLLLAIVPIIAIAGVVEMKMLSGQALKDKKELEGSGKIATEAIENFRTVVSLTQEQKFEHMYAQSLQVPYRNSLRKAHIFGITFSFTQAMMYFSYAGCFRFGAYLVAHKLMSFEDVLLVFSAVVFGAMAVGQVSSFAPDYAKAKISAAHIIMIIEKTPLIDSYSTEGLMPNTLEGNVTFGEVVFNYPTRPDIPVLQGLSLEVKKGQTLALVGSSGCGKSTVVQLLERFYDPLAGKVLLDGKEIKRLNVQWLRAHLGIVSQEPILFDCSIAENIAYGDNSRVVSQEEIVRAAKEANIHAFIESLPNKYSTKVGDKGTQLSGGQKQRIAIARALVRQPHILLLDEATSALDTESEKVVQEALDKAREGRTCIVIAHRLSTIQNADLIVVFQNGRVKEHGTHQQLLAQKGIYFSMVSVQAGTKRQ
Assay [8] in a line: blockers of polyQ-driven CASP3 activation – cell-based (AID 1583). The conditions noted are these: polyglutamine-induced caspase-3 activation, cell assay; stronger effect = higher value;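 tested at 10 µM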.
A short description of assay [9]: yeast 75Q aggregation reduction – 75Q-TubU reporter (AID 1593). To be noted: Yeast 75Q polyglutamine aggregation reporter.
Assay [10] in a line: restoration of touch response, mutant HTT neurons – whole organism, C. elegans mechanosensory neurons, N-terminal huntingtin (AID 1599). To be noted: C. elegans polyQ-huntingtin mechanosensory neurons, stronger effect = higher value.
Assay [11] in a line: blockers of cytochrome c efflux from mitochondria – biochemical, purified mitochondria (AID 1603).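 Also: mouse liver mitochondria challenged with calcium chloride; signal normalized to the plate average as 100%.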 To be noted: stronger effect = lower value.
Assay [12] can be described thus: polyglutamine aggregate formation blockers (AID 1604). To be noted: polyglutamine-induced protein aggregation inhibition assay; stronger effect = higher value; tested at 2.5 µM.
The nature of assay [13]: glutamate transport activators, MN-1 cells, MN-1 cell line (AID 1612).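 Also: tested at 1 µM final; 0% = mean of DMSO vehicle wells on each plate; positive means more glutamate uptake than control and negative means less.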 The conditions noted are these: MN-1 motor neuron cells, stronger effect = higher value.
Assay [14] in a line: GFP-Q80 aggregate reduction, neuronal-like cells, cell-based, NGF-treated PC12, GFPQ80 (AID 1614).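 Also: lower means fewer inclusions and 0 means no inclusions at all.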 The conditions noted are these: PC12 NGF-treated GFP-polyQ80 inclusion reduction.
Assay [15] can be described thus: 75Q-TubH aggregate inhibition, S. cerevisiae, yeast (AID 1616). To be noted: S. cerevisiae 75Q-TubH polyglutamine aggregation suppression; stronger effect = higher value.
A short description of assay [16]: compounds altering circadian rhythm period length – cell-based, LOPAC library, luminescence reporter (AID 2774).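 Also: values are relative to mean of DMSO wells on each plate.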 To be noted: circadian reporter cells, at 7 µM, actives lie on both sides.
A short description of assay [17]: compounds altering viability of human ES cells (AID 493140).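 Also: cells exposed to compounds for four days before counting.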 The conditions noted are these: human embryonic stem cell survival screen; stronger effect = higher value.
Assay [18] can be described thus: P. berghei load reduction in hepatocytes – cell-based, HepG2, luciferase luminescence, HepG2 viability, primary screen (AID 624349; in the data active = parasite load remaining mostly below about 12%, no sharp cut-off; inactive = mostly above about 10%;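 also: 100% = mean of DMSO negative control wells on the same plate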). To be noted: P. berghei liver stage in HepG2, luciferase luminescence, concentration not given here; parasite load remaining: stronger effect = lower value; viability: measured here: HepG2 viability without parasites.
The nature of assay [19]: MELAS cybrid and Rieske KO viability enhancers – cell-based, MELAS cybrids, Rieske KO mouse fibroblasts, CellTiter-Glo, primary screen (AID 1508586;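 active = mean z-score across replicates of 1.96 or higher in either the MELAS or the Rieske mutant cell line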;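 also: z relative to plate mean and SD of compound and empty wells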). The conditions noted are these: low glucose.
The target in assay [20] is Mitogen-activated protein kinase 7 (Homo sapiens) (UniProt Q13164). In words: Gal4-ERK5 driven luciferase induction – cell-based, HTS, primary screen (AID 1508626;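 active = luciferase signal above three times the same-plate solvent-only control wells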;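 also: luciferase driven by Gal4-ERK5 fusion binding five Gal4 sites before minimal TATA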). To be noted: HeLa Gal4-ERK5 transactivation, 18 h, at 5 µM, stronger effect = higher value.
Chain of Mitogen-activated protein kinase 7 (Homo sapiens) (Q13164 whole entry, looked up, the tested form may be a part): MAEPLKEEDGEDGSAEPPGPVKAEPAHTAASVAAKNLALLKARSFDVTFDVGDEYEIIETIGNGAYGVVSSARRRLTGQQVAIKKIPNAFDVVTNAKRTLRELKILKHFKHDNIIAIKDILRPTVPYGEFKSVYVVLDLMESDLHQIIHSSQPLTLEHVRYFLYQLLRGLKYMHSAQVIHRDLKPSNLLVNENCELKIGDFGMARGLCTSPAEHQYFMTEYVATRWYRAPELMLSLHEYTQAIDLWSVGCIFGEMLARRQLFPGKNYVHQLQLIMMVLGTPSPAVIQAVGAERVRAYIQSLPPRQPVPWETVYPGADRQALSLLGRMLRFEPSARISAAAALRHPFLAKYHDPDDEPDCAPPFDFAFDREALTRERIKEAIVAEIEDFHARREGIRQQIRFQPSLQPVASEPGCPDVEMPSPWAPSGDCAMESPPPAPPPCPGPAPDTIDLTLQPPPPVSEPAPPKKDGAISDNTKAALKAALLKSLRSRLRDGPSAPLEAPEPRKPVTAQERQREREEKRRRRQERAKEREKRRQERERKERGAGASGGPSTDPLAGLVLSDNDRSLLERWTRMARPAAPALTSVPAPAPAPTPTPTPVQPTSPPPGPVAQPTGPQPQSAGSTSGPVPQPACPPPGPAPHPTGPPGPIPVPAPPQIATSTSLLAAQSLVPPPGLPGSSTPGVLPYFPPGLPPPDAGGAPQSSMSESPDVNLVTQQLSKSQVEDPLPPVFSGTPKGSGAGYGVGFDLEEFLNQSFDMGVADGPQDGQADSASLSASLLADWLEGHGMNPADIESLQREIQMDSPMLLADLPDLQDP
The test system of assay [21] is Hepatitis C virus NS3 helicase. Description: blockers of NS3h binding to ssDNA – biochemical, fluorescence polarization, LOPAC1280 library, primary screen (AID 687035; in the data active = inhibition above about 37%). To be noted: Purified HCV NS3 helicase, Cy5-dT15 ssDNA binding fluorescence polarization; stronger effect = higher value; concentration not given here. (In fluorescence polarisation assays a small probe gives low polarisation when free and higher when bound to something large.)

A short description of assay [22]: compounds altering Cy5-DNA-NS3h complex signal – biochemical, LOPAC1280, artefact control for HCV NS3 helicase inhibitor project (AID 687037). The conditions noted are these: Cy5-DNA-NS3h complex fluorescence interference counterscreen. In general terms: Counterscreens check selectivity or assay interference.
Assay [23] has as its system Aerobactin synthetase IucA (Klebsiella pneumoniae, hypervirulent). Description: biochemical IucA inhibition screen of LOPAC library by absorbance (AID 1346212).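 Also: 100% = no compound wells and 0% = no enzyme wells.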 To be noted: IucA enzyme assay, absorbance (OD) readout; stronger effect = lower value;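 tested at 8 µM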.
Setting [24] is: stronger effect = lower value, cell number ratio, induced over uninduced.
[25] abbreviates: measured here: relative caspase fold change +Dox/-Dox.
The mark [26] stands for this setting: measured here: total cells with miR-34 induction, stronger effect = lower value.
Setting [27] is: measured here: total cells without miR-34 induction.

Where “and” joins values, the source holds several entries; their conditions need not be identical. Equal entries are not always repeated. Records with an inconclusive call do not appear. For some assays here: Potency and affinity values are given separately. Calls of active or inactive are those of the source. Unless noted, no rule for the calls is given here.

With `COC(=O)CN1CN(c2ccccc2)C2(CCN(Cc3ccc4ccccc4c3)CC2)C1=O`, the remaining activity in [1] was 120% (inactive). Besides, the fold change in [2] (setting [24]) was 0.912 (inactive); in [2] (setting [25]), 0.824. The cell count in assay [2] (setting [26]) came out at 8960; in assay [2] (setting [27]) it was 9820. Besides, the z-score in assay [3] was 0.375 (inactive).

As to `Clc1ccc(C2=CCCC3CCC2N3)cn1` (stereo not given), the remaining activity in [1] is 101% (inactive). For the same molecule, the fold change is 0.907 (inactive) in [2] (setting [24]) and 0.911 in [2] (setting [25]). Besides, the cell count in assay [2] (setting [26]) came out at 9190; in [2] (setting [27]) it was 10100. For the same molecule, the z-score in assay [3] was 0.365 (inactive).

For the molecule `CC(=O)N(C)c1cccc(-c2ccnc3c(C(=O)c4cccs4)cnn23)c1`, in [1], the remaining activity is 110% (inactive). Besides, the outcome in assay [4], in assay [5] and in [6] was inactive. Moreover, the fold change was 0.919 (inactive) in assay [2] (stronger effect = lower value) and 1.18 in assay [2] (setting [25]). Also, the cell count came out at 6530 in [2] (setting [26]) and 7110 in assay [2] (setting [27]). The z-score in assay [3] was 2.35 (active).

As to `Cc1cc(C)cc(C(=O)OC2CC3CCC(C2)N3C)c1` (stereo not given), in assay [1], the remaining activity was 86.6% (inactive). Further, the fold change is 0.914 (inactive) in assay [2] (setting [24]) and 1.01 in assay [2] (setting [25]). For the same molecule, the cell count in assay [2] (setting [26]) turned out to be 8100; in [2] (setting [27]), 8850. Also, in assay [3], the z-score was -0.125 (inactive).

With `Cc1ccc2c(c1)Cc1c(C(=O)NC3CCCCC3)nn(-c3ccc(Cl)cc3Cl)c1-2`, the remaining activity in [1] is 103% (inactive). Besides, the fold change in assay [2] (setting [24]) is 0.986 (inactive); in assay [2] (setting [25]) it was 1.35. The cell count was determined as 8570 in assay [2] (setting [26]) and 8690 in assay [2] (setting [27]). Also, the z-score in assay [3] is -0.01 (inactive).

As to `CN1CCc2cc3c(cc2[C@H]1[C@@H]1OC(=O)c2c1ccc1c2OCO1)OCO3`, the fluorescence slope change in assay [7] is 0.5% (inactive). Besides, the inhibition in assay [8] was -6.49%. The score in assay [9] was 1.32. Besides, the rescue above control in [10] came out at 3.46. The cytochrome c release ratio in [11] turned out to be 0.82. In assay [12], this molecule returned an inhibition of aggregation of 59.1%. Also, in [13], the glutamate uptake change is 4.35%. Moreover, the inclusion score in [14] was 1.5. This molecule also showed an aggregation suppression score in assay [15] of 0.931. In addition, the period change in assay [16] was 0.03 h (inactive). In addition, in [17], the survival was 5.92 (inactive). For the same molecule, the parasite load remaining in assay [18] was 65% (inactive) and 87.6% (inactive). In assay [18], the viability is 109% and 77.4%. For the same molecule, in assay [1], the remaining activity is 114% (inactive). The fold change was 0.865 (inactive) and 0.821 (inactive) and 0.983 (inactive) in assay [2] (stronger effect = lower value); 1.2 and 0.761 and 1.26 in assay [2] (setting [25]). For the same molecule, the cell count is 9130 and 8360 and 9120 in assay [2] (setting [26]); 10600 and 10200 and 9280 in assay [2] (setting [27]). The z-score was -0.206 (inactive) in [19] (MELAS cybrid survival, CellTiter-Glo 48 h, stronger effect = higher value); -0.158 in [19] (Rieske KO mouse fibroblast survival, CellTiter-Glo 72 h); 0.335 (inactive) in [3]. Besides, the luciferase signal in assay [20] was 44 AU (inactive).

Take `C[N+]1(C)CCC(OC(=O)C(c2ccccc2)c2ccccc2)CC1`: the period change in [16] was 0.03 h (inactive). In addition, the inhibition in assay [21] was -2% (inactive). Moreover, the fluorescence ratio (interference) in assay [22] was 1.1 (inactive). Besides, the remaining activity in assay [1] is 93.9% (inactive); in assay [23] it was 107% (inactive). Also, the fold change in assay [2] (stronger effect = lower value) is 0.984 (inactive) and 0.955 (inactive); in [2] (setting [25]), 1.12 and 0.994. Besides, the cell count in [2] (setting [26]) was 9760 and 8710; in assay [2] (setting [27]) it was 9910 and 9120. For the same molecule, the z-score in assay [3] was 0.275 (inactive) and 1.67 (inactive).

The remaining activity is the signal under treatment as a percentage of the control signal. A word on the inhibition: it is the change of the read-out against control, counted positive when it falls. As usually defined, the viability is a read-out of living cells in per cent, often relative to untreated cells.
